Screening results (PubChem BioAssay)
GRK2 inh = inhibitors of human GRK2 displacing RNA aptamer; inhibition of aptamer binding, % at 10 µM; 0.59% of 330,000 active; AID 488847; bead flow cytometry, FAM-aptamer displacement from GRK2;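 active = inhibition of aptamer binding above 40%, roughly 3 SD of noise, on plates passing a quality check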;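 note: median bead fluorescence of bound FAM aptamer so fluorescent compounds give negative values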
Target sequence (P25098 whole entry, looked up): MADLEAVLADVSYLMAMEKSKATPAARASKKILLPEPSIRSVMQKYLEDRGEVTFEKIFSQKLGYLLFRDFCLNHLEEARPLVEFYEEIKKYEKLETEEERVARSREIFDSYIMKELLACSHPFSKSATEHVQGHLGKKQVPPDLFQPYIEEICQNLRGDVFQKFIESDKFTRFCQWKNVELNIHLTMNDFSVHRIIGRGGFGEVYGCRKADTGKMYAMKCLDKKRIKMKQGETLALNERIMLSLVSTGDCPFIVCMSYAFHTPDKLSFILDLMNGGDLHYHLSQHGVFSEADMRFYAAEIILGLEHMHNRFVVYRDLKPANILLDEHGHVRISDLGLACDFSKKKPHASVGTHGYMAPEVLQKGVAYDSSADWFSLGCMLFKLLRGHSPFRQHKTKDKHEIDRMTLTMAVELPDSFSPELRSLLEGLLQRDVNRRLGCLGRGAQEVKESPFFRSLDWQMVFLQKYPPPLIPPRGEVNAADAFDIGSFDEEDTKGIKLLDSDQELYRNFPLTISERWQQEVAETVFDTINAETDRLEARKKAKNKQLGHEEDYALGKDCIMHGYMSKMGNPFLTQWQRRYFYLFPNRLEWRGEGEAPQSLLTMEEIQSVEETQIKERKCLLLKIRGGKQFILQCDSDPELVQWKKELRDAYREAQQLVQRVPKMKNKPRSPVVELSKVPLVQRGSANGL
MEKK2 mut-MEK5 = signal of MEK5 binding to mutant human MEKK2 PB1 domain. bead flow cytometry, Alexa488-MEK5 binding to MEKK2 mutant. percent response, % at 10 µM. 0.35% of 290,000 active. AID 1530; in the data active = percent response above about 24%, passing the limit was not always enough
MEKK3 PB1 HTS = raises or lowers MEK5 binding to the human MEKK3 PB1 domain; binding response (% of control), % at 10 µM; 1.4% of 290,000 active; bead-based flow cytometry, Alexa488-MEK5 binding to MEKK3; actives lie on both sides; 0 = blocked by unlabeled MEK5, 100 = vehicle; AID 1529; Q99759;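 active = binding response more than 3 SD above or below the average of its plate-row segment, actives on both sides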;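 note: Alexa488 bead fluorescence after subtracting the streptavidin-only scavenger bead signal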
MEKK2wt PB1 HTS = raises or lowers MEK5 binding to wildtype human MEKK2 PB1 domain; Q9Y2U5; bead flow cytometry, Alexa488-MEK5 binding to MEKK2 WT; actives lie on both sides; binding response (% of control), % at 10 µM; 1.1% of 290,000 active; AID 1531; in the data active = binding response below about 67% or above about 130%
GRK2 inh confirm = confirmation of human GRK2 inhibitors displacing RNA aptamer; shares compounds with GRK2 inh; bead-bound GRK2, FAM-aptamer displacement, flow cytometry; aptamer displacement, % at 10 µM; 4% of 2,000 active; AID 504451;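 active = aptamer displacement above 40%, near three times the noise of non-fluorescent compounds, on plates passing quality checks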;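 note: negative values mostly reflect intrinsic compound fluorescence rather than true enhancement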
FAM quench CP1 = aptamer fluorescence quenching in GRK2 counter-screen; shares compounds with GRK2 inh; Carboxyfluorescein RNA aptamer on beads, flow cytometry quenching; stronger effect = lower value; fluorescence response (% of DMSO), % at 10 µM; 2,000 tested, under 10 active;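 active = compounds that quench the bead-bound fluorescent RNA probe, cutting fluorescence to under half of the solvent control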;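 note: counterscreen run without GRK2 so only probe quenching by compound is measured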
GRK2 confirm 2 = human GRK2 inhibition confirmation, cherry pick 2; 360 tested, under 10 active; bead-bound GRK2, FAM-aptamer displacement, flow cytometry; AID 504782; inhibition of aptamer binding, % at 10 µM; shares compounds with GRK2 inh;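 active = inhibition of aptamer binding above 40%, about triple the noise seen with nonglowing compounds, on plates passing quality control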;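 note: negative values mostly come from compounds that fluoresce themselves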
FAM quench CP2 = quenches fluorescent RNA aptamer, GRK2 hit artifact. shares compounds with GRK2 inh. carboxyfluorescein RNA aptamer beads, flow cytometry quenching; stronger effect = lower value. fluorescence response vs DMSO, % at 10 µM. 360 tested, under 10 active;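 active = response vs DMSO under 50%, meaning signal dropped by over half, treated as fluorescence quencher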;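 note: labelled aptamer on streptavidin beads without GRK2 as a quench counter-screen; 100% = bead fluorescence of DMSO wells and lower means quenching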
* hit, by the source's call; . = no result shown. Compounds with a hit are over-represented: about 2.5% of the library has one in this group of screens.

SMILES	GRK2 inh	MEKK2 mut-MEK5	MEKK3 PB1 HTS	MEKK2wt PB1 HTS	GRK2 inh confirm	FAM quench CP1	others
COCCS(=O)(=O)N(Cc1ccc(Br)cc1)[C@@H](C)C(=O)OC	0	.	.	.	.	.
Cc1ccc(SCc2c(C(=O)N/N=C/c3ccc4c(c3)OCO4)nnn2-c2nonc2N)cc1	51*	-1	99	91	-3	96
CCN(C(=O)CN1C(=O)S/C(=C\c2ccc(F)cc2)C1=O)C1CCS(=O)(=O)C1 (stereo not given)	5	-1	96	98	.	.
Cc1ccc(C)c(NC(=O)CCC(=O)N/N=C/c2cc([N+](=O)[O-])ccc2O)c1	0	-13	93	81	.	.
O=C(Nc1cc(S(=O)(=O)N2CCOCC2)ccc1N1CCCC1)c1cc(=O)[nH]c2ccccc12	4	-1	92	97	.	.
O=C(c1cc(-c2cccs2)nn1-c1ccccc1)N1CCN(S(=O)(=O)c2ccccc2)CC1	1	.	.	.	.	.
COc1cccc(-c2nc(N3CCC(C)CC3)c3ccccc3n2)c1O	91*	3	104	104	3	100
Cc1cc(C)c(C#N)c(N2CCN(C(=O)C3COc4ccccc4O3)CC2)n1 (stereo not given)	0	.	.	.	.	.
Cc1c(C(=O)N2CCCCCC2)c(S(=O)(=O)NCc2ccccc2Cl)c(C)n1C	4	0	101	103	.	.
CCOc1ccccc1NC(=O)C1CCN(C(=O)Cc2ccccc2)CC1	5	0	102	99	.	.
O=C(O)c1cccc(Cn2cc(Br)cn2)c1	0	.	.	.	.	.
CC(OC(=O)c1cc(=O)[nH]c2ccccc12)C(=O)NC1CCCC1 (stereo not given)	0	.	.	.	.	.
CCOC(=O)Cc1csc(NC(=O)c2sc3nc4ccc(CC)cc4cc3c2N)n1	0	0	101	92	.	.
CCCOC(=O)c1ccc(NC(=O)CCOc2ccccc2)cc1	3	0	103	95	.	.
CC(=O)CCN1C(=O)NC2(CCCc3ccccc32)C1=O (stereo not given)	58*	4	104	109	.	.	GRK2 confirm 2=-33;FAM quench CP2=99
CC1(C)CC(NC(=S)NC2CC2)CC(C)(C)N1	69*	4	104	98	0	98
CC(=O)N(C(C)=O)c1ccc2nc(C)[nH]c(=O)c2c1	0	-12	87	92	.	.
COc1ccc(S(=O)(=O)N(C)C)cc1NC(=O)COC(=O)C1CC1	2	.	.	.	.	.
O=C(Nc1nc(-c2cccs2)cs1)c1ccc(S(=O)(=O)N2CCCC2)cc1	19	-1	99	94	-1	99
Cc1cccc(NC(=O)CCS(=O)(=O)c2ccccc2)c1	0	2	103	105	.	.
CC(C)(C)C(=O)Nc1nnc(SCC(=O)NC2CC2)s1	2	-1	100	97	.	.
Cc1onc(-c2ccccc2)c1C(=O)n1cc(Br)cn1	69*	2	99	96	0	97
O=C(N/N=C/c1cc([N+](=O)[O-])ccc1N1CCCCCC1)c1ccccn1	84*	-7	97	94	2	97
CN(CC(=O)Nc1ccc(N2CCOCC2)cc1)C(=O)CCc1ccccc1Cl	0	.	.	.	-1	98
CC1CN(C(=O)c2cccc(S(=O)(=O)N3CCOCC3)c2)CC(C)O1 (stereo not given)	27	6	103	103	1	100
SMILES	GRK2 inh	MEKK2 mut-MEK5	MEKK3 PB1 HTS	MEKK2wt PB1 HTS	GRK2 inh confirm	FAM quench CP1	others
COC(=O)NCc1ccc(S(=O)(=O)N2CCOCC2)cc1	72*	2	100	101	2	95
COc1ccc(S(=O)(=O)CCC(=O)N(C)c2ccc(OC)cc2OC)cc1	2	4	104	103	.	.	GRK2 confirm 2=17;FAM quench CP2=101
CCC(C)NCCOCCOc1cc(C)c(Cl)c(C)c1 (stereo not given)	0	7	102	107	.	.
CCOc1ccc(NC(=O)CN(C)C(=O)C2CC(=O)N(Cc3ccco3)C2)cc1OCC (stereo not given)	5	.	.	.	.	.
COc1ccc2c(c1)C(C1=C(O)CC(C)(C)CC1=O)C1=C(CC(C)(C)CC1=O)O2 (stereo not given)	6	3	101	100	.	.
Cc1ccc(S(=O)(=O)CCC(=O)NCCc2ccc(Cl)cc2)cc1	0	9	105	108	.	.
O=C(CSc1nccc(=O)[nH]1)N1N=C2/C(=C/c3ccco3)CCCC2C1c1ccco1 (stereo not given)	42*	-9	87	89	1	98
O=C(COC(=O)c1c(Cl)ccc(Cl)c1Cl)NCC1CCCO1 (stereo not given)	1	.	.	.	.	.
CCOc1ccc(NC(=O)CN(C)C(=O)c2ccc(COc3ccccc3)cc2)cc1OCC	33	.	.	.	-3	95
O=C(O)CC/C(=C\c1ccccc1[N+](=O)[O-])c1nc2ccccc2s1	1	.	.	.	.	.
COC(=O)c1ccc(Oc2ccc3nncn3n2)cc1	49*	-2	101	92	0	100
Cc1ccc(CNC(=O)CCC2CCCN(C(=O)c3ccc4c(c3)OCO4)C2)o1 (stereo not given)	45*	-7	93	95	-2	93
CCOC(=O)CC1C(=O)NCCN1c1nc2ccc(C)cn2c(=O)c1/C=C1\SC(=S)N(C(C)CC)C1=O (stereo not given)	0	-21	95	66	.	.
COc1cc(C2N(c3ccccn3)C(=O)C3CCCN32)cc(OC)c1OC (stereo not given)	59*	2	110	112	-2	99
CC(Oc1ccc([N+](=O)[O-])cc1Cl)C(=O)Nc1ccc(C(N)=O)cc1 (stereo not given)	95*	2	105	102	3	102
CCN(CC)CCOC(=O)C1(c2ccccc2)CCCC1	69*	0	98	95	0	99
CC(C)NC(=O)C(=O)NC1CCCCCC1	54*	5	109	105	0	101
Cc1cc(C)c(S(=O)(=O)Nc2cc(C)on2)c(C)c1	4	5	101	104	.	.
Cc1ccccc1NC(=O)Nc1ccccn1	0	3	99	98	.	.
COCCN1CCn2c(nc3cc(NC(=O)c4cccs4)ccc32)C1	0	7	116	110	.	.
Cc1c(NS(=O)(=O)c2ccc(N(C)C3CCCCC3)c([N+](=O)[O-])c2)c(=O)n(-c2ccccc2)n1C	0	2	103	103	.	.
CN(C(=O)c1ccncc1)C1CCCCC1	2	2	99	103	.	.
CN(CC(=O)Nc1cccc(F)c1)C(=O)CCc1nc2sc3c(c2c(=O)[nH]1)CCCC3	11	.	.	.	1	98
